Screening data from PubChem BioAssay.
This is a sample that favours compounds with a hit; in the whole collection about 21% have one here.
Shiga toxin inh: A qHTS for Small Molecule Inhibitors of Shiga Toxin; inhibition, % at 38.7 µM; AID 2315, 2010; 9.2% of 290,000 active; Vero cells, Shiga toxin protein synthesis inhibition reporter; in the data active = inhibition mostly above about 28%, no sharp cut-off; inactive = mostly below about 43%; note: 0% is about no effect
CHX counter: Cycloheximide Counterscreen for Small Molecule Inhibitors of Shiga Toxin. cell reporter, cycloheximide protein synthesis inhibition counterscreen. max response, %. 12% of 300,000 active; in the data active = max response mostly above about 13%, no sharp cut-off; inactive = mostly below about 14%; note: read at 38.3 µM for the half of the compounds with a filed dose; 0% is about no effect
Pf growth 96h: Primary qHTS for delayed death inhibitors of the malarial parasite plastid, 96 hour incubation. P. falciparum luciferase reporter growth, 96 h. Potency, µM (top dose mostly 28.7 µM), for the others: at the top dose activity change, negative = inhibition, actives largely listed as inhibitors. 6.9% of 320,000 active; note: potency is the fitted concentration of half-maximal effect; % is set by controls: 0 for no effect and ±100 for the full control effect
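96 h incubation, 37 C, 5% CO2, of luciferase-reporter P. falciparum-infected RBCs (2% hematocrit, 0.05% parasitemia final) with test compounds; endpoint luminescence.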
Pf growth 48h: Primary qHTS for delayed death inhibitors of the malarial parasite plastid, 48 hour incubation | P. falciparum luciferase growth in erythrocytes, 48 h | Potency, µM (doses to about 28.7 µM), without a hit: at the top dose activity change, negative = inhibition, hits mostly inhibitors | 5.9% of 310,000 active; note: potency is the fitted concentration of half-maximal effect; % is set by controls: 0 for no effect and ±100 for the full control effect
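Erythrocytes infected with P. falciparum carrying an integrated firefly luciferase reporter (2% hematocrit, 0.1% parasitemia final) were exposed to compounds in RPMI 1640 with 0.5% Albumax at 37 C, 5% CO2. Growth inhibition was scored as reduced luminescence.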
* marks the source's active call; other numbers are inactive results; [ ] = another dose, or the depositor's remark. Unless noted, calls come from the whole dose curve; as a rule, active = well fitted inhibition curve with a large enough effect; inconclusive = small, poorly fitted or top-dose-only effect, or another doubt; inactive = no such curve, though single readings can be large or run the other way.

For Cc1ncc(CO)c(CNc2ccc(Oc3ccccc3)cc2)c1O the results were Shiga toxin inh -3, CHX counter 3, Pf growth 96h 74% and Pf growth 48h inconclusive.
N#Cc1c(C#N)c(-c2ccccc2)n(-c2ccc(C(=O)O)cc2)c1N was read as Shiga toxin inh 2, CHX counter -3, Pf growth 96h inconclusive and Pf growth 48h -5%.
Screening CC(=O)N1CCN(CCS(=O)(=O)c2ccc(Br)cc2)CC1 returned Pf growth 96h 2% and Pf growth 48h -8%.
Screening Cc1ccc(OCCNS(=O)(=O)c2cccs2)cc1 returned Shiga toxin inh 56, CHX counter 44*, Pf growth 96h 15%[5.75 µM] and Pf growth 48h -28%.
Screening CS(=O)(=O)N1CCCC(C(=O)NCc2cccs2)C1 (stereo not given) returned Shiga toxin inh 16, CHX counter -1, Pf growth 96h 5.9µM* and Pf growth 48h -4%.
CC(=O)c1ccc(OCC(=O)OCC(=O)NCc2ccco2)cc1 was read as Pf growth 96h -9% and Pf growth 48h -20%.
CCC1CC=CC2C1C(=O)N(Cc1ccccc1)C2c1ccc(OC)c(Cl)c1 (stereo not given) was read as Shiga toxin inh -2 and CHX counter 6.
`CCc1nnc(NC(=O)C(=O)NCCOC(=O)c2ccccc2)s1` gave Shiga toxin inh -12, CHX counter -2 and Pf growth 48h -18%.
For COC(=O)CN(c1ccc(F)cc1)S(=O)(=O)c1ccc2c(c1)OCCO2 the results were Shiga toxin inh 15, CHX counter 3, Pf growth 96h 4% and Pf growth 48h 30%.
CCn1c(CC(=O)Nc2ccc(F)cc2)nnc1SCC(=O)NC1CCCC1 was read as Shiga toxin inh -5, CHX counter -3, Pf growth 96h 99% and Pf growth 48h 25%.
Screening Cc1nc(C)c(/C(O)=C/c2nc3ccccc3oc2=O)s1 returned Shiga toxin inh -3, CHX counter 22*, Pf growth 96h -95% and Pf growth 48h inconclusive.
For O=C(CCN1C(=O)C2C3C=CC(C3)C2C1=O)NCCc1ccccc1 (stereo not given) the results were Shiga toxin inh 19, CHX counter 9.7*, Pf growth 96h inconclusive and Pf growth 48h 29%.
For c1ccc(COc2cccc(CNCc3cccnc3)c2)cc1 the results were Shiga toxin inh 13, CHX counter 9, Pf growth 96h 7% and Pf growth 48h inconclusive.
`CCOc1ccc(CCNC(=O)c2ccc3ccccc3n2)cc1OCC` gave Shiga toxin inh 53*, CHX counter 44*, Pf growth 96h inconclusive and Pf growth 48h inconclusive.
`O=C1c2ccncc2C(=O)N1CO` gave Shiga toxin inh -11, CHX counter -3, Pf growth 96h 10µM* and Pf growth 48h -7%.
Screening CN(C)S(=O)(=O)c1ccc(Cl)c(NC(=O)CN2C(=O)NC3(CCc4ccccc43)C2=O)c1 (stereo not given) returned Pf growth 96h -22% and Pf growth 48h inconclusive.
O=C(CC1CCCC1)NNC(=O)c1ccc(Br)cc1 was read as Pf growth 96h 92% and Pf growth 48h 93%.
`CC(CN(C)C)CN1c2ccccc2Sc2ccc(C(F)(F)F)cc21` (stereo not given) gave Pf growth 96h inconclusive and Pf growth 48h 15µM*.
For O=C1CC(N(CCc2ccccc2)C(=S)Nc2ccccc2)C(=O)N1c1ccccc1 (stereo not given) the results were Shiga toxin inh 15, CHX counter -2, Pf growth 96h 3.3µM* and Pf growth 48h inconclusive.
CN(C)C(=O)c1nc2ccccc2s1 was read as Shiga toxin inh 74*, CHX counter 28*, Pf growth 96h 19% and Pf growth 48h 33%.
Cc1nn(Cc2ccccc2)c(N)c1C#N was read as Shiga toxin inh -8, CHX counter -4, Pf growth 96h 12µM* and Pf growth 48h 15%.
Screening Cc1cc(Oc2ccc(=O)n(C)n2)nc(=S)[nH]1 returned Shiga toxin inh 2, CHX counter -5, Pf growth 96h 0% and Pf growth 48h 6%.
For O=S1(=O)CCN2N=C(C34CC5CC(CC(C5)C3)C4)SC2=N1 the results were Shiga toxin inh -5, CHX counter 0, Pf growth 96h -24% and Pf growth 48h -20%.
O=C(Nc1cccc(Cl)c1)c1ccc(Cn2cc(Cl)cn2)cc1 was read as Shiga toxin inh 79*, CHX counter 15*, Pf growth 96h -9% and Pf growth 48h -10%.
Cc1ccc(C)c(COC(=O)CCN=C2NS(=O)(=O)c3ccccc32)c1 was read as Pf growth 96h 17% and Pf growth 48h -12%.
For COc1cc2c(cc1OC)CN(CC(=O)Nc1ccc(F)cc1)C(C(=O)O)C2 (stereo not given) the results were Shiga toxin inh 0, CHX counter -1, Pf growth 96h 0% and Pf growth 48h 3%.
CCOC(=O)c1cnc2c(ccc3ccccc32)c1N was read as CHX counter 34*, Pf growth 96h 139% and Pf growth 48h 92%.
For O=[N+]([O-])c1cc2oc3c(c2c(C=NCc2ccncc2)c1O)CCCC3 the results were Shiga toxin inh -10, CHX counter -3, Pf growth 96h inconclusive and Pf growth 48h 10µM*.
For O=C(c1ccccc1)N1CCN(Cc2ccccc2)CC1 the results were Shiga toxin inh -2, CHX counter -3, Pf growth 96h 7.4µM* and Pf growth 48h 14%.
Cc1ccc(CNC(=O)CCn2cc(-c3ccc(F)cc3)nc2-c2ccncc2)cc1 was read as Pf growth 96h inconclusive and Pf growth 48h 8.3µM*.
COCC(C)n1c(C)cc(C(=O)CN2C(=O)NC(Cc3c[nH]c4ccccc34)C2=O)c1C (stereo not given) was read as Shiga toxin inh 34, CHX counter -1 and Pf growth 96h 5.2µM*.
For CN(C(=O)COC(=O)CNC(=O)c1ccc(Cl)cc1Cl)c1ccccc1 the results were Shiga toxin inh 29, CHX counter -1, Pf growth 96h 13% and Pf growth 48h -16%.
For CC1CCN(CCc2nc3cc(NC(=O)Nc4ccccc4)ccc3n2C)CC1 the results were Shiga toxin inh 111*, CHX counter 35*, Pf growth 96h inconclusive and Pf growth 48h 6.6µM*.
COc1ccccc1CNS(=O)(=O)c1cccs1 was read as Shiga toxin inh 1, CHX counter 3, Pf growth 96h inconclusive and Pf growth 48h 37%.
`CCCNC(=O)c1ccc(N2CCC3(CC2)CC(c2ccccc2)=NO3)c(NC(=O)Cc2ccc(F)cc2)c1` gave Shiga toxin inh 1, CHX counter 1, Pf growth 96h 4.7µM* and Pf growth 48h inconclusive.
